Shown are actives, neighbours in structure and some others; about 0.71% of the full set was active somewhere.
USP1 inh: Inhibitors of USP1/UAF1: Primary Screen; Ubiquitin carboxyl-terminal hydrolase 1 (Homo sapiens), O94782; recombinant USP1/UAF1, Ub-Rhodamine cleavage fluorescence; Potency, µM (doses to about 57.1 µM), inactives show top-dose activity change, negative = inhibition, usual class: inhibitors; hit rate 0.23% among 390,000; AID 743255, 2014; note: potency is the fitted concentration of half-maximal effect; nearly all actives have a fitted effect of over 60% in size
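1 nM enzyme complex + cpd, 15 min RT; start with Ub-Rho 150nM final; kinetic fluorescence ex 480/em 540, 6 reads q60 s. Buffer 50mM HEPES pH 7.8, 0.5mM EDTA, 0.1 mg/ml BSA, 1mM TCEP, 0.01% Tween-20.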
Eya2 phos inh: qHTS Assay for Inhibitors of the Phosphatase Activity of Eya2; Protein phosphatase EYA2 (Homo sapiens), O00167; Potency, µM (titrated, usually from 76.9 µM), inactives show top-dose activity, negative = inhibition, actives largely listed as inhibitors; recombinant Eya2, OMFP fluorescence dephosphorylation (OMFP is methylfluorescein phosphate); hit rate 0.006% among 330,000; note: potency is the fitted concentration of half-maximal effect
Target sequence (O00167 whole entry, looked up): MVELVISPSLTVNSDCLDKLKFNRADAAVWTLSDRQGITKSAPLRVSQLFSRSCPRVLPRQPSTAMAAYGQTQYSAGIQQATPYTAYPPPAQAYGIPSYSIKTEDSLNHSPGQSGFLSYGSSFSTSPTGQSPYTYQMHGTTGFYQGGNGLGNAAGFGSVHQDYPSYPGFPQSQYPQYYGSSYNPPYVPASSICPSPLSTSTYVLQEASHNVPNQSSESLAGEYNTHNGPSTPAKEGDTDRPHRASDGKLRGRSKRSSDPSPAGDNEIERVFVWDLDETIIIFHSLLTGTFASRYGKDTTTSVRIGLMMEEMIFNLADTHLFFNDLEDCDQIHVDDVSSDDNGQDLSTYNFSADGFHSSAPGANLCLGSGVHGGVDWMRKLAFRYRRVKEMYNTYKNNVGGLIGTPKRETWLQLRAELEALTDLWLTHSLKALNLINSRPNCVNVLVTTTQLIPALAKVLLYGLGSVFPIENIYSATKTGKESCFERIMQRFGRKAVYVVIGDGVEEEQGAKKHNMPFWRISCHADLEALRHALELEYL
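Eya2 (0.2 uM) preincubated 10 min at ambient with compound, then OMFP substrate added at 50 uM; 10 min reaction in 50 mM HEPES pH 7.5, 50 mM NaCl, 5 uM MgCl2, 0.05% BSA, 1 mM DTT. Fluorescence read at Ex 485/Em 525 nm.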
USP2a block: qHTS Assay for Inhibitors of Ubiquitin-specific Protease USP2a Using CHOP2 as the Reporter | Ubiquitin carboxyl-terminal hydrolase 2 (Homo sapiens), O75604 | USP2 core, Ub-CHOP2 coupled fluorogenic reporter, 485/531 | Potency, µM (top dose mostly 38.3 µM), without a hit: at the highest dose activity change, negative = inhibition, usual class: inhibitors | hit rate 0.01% among 330,000 | AID 463254, 2010;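 note: potency is the fitted concentration of half-maximal effect; plate controls were DMSO wells for no effect and full inhibition by NEM control for full effect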
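USP2 core (10nM final) preincubated 30min RT with compound in 20mM Tris-HCl pH 8.0, 2mM CaCl2, 2mM beta-mercaptoethanol, 0.05% CHAPS; 25nM Ub-CHOP2 plus 25nM reporter substrate added, fluorescence (Ex485/Em531) read after 60min.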
PI4K2A inh: qHTS for small molecular inhibitors of PI4K2A; purified PI4K2A, ADP-Glo luminescence, 1 h; hits give low values; activity change, negative = inhibition, % at 76.9 µM; hit rate 0.13% among 420,000; in the data active = activity change below about -50%; inconclusive = mostly about -30% to -49%;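 note: -100% = wells without enzyme as full effect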
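PI4K2A activity was measured by ADP-Glo luminescence: enzyme (4 ug/mL stock) and phosphatidylinositol (1.2 mM stock) in Tris pH 7.5/MgCl2/EGTA/Triton X-100 buffer were reacted with ATP (300 microM stock) for one hour at ambient temperature.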
Coupling enz: qHTS Assay for Inhibitors of Fructose-1,6-bisphosphate Aldolase from Giardia Lamblia: Coupling assay counterscreen; hit rate 0.67% among 290,000; coupling enzyme system counterscreen, AmpLite Red fluorescence; activity change, negative = inhibition, % at 58.2 µM, hits read low; in the data active = activity change below about -30%
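Fluorescence at 525 nm excitation and 598 nm emission measured inhibition of the coupled detection system without aldolase. Compounds (at 57.5 uM final) were preincubated 10 min at room temperature with coupling enzyme reagent before a 20 min substrate/AmpLite Red step.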
GALK inhibitor: qHTS Assay for Inhibitors of Human Galactokinase (GALK). P51570. Purified GALK, Kinase-Glo residual ATP luminescence. Potency, µM (titrated, usually from 57.5 µM), without a hit: at the highest dose activity change, negative = inhibition, most hits filed as inhibitors. hit rate 0.007% among 270,000; note: potency is the fitted concentration of half-maximal effect
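ATP-depletion format; final 35 uM ATP, 100 uM D-galactose, 5 nM enzyme; pH 8.0 HEPES/Mg2+ buffer; 60 min RT; luminescence read 10 min after detection reagent.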
* hit, by the source's call; ? = inconclusive; · = no result given. Unless noted, calls come from the whole dose curve; as a rule, active = well fitted curve in the direction sought with a large enough effect; inconclusive = small, poorly fitted or top-dose-only effect, or another doubt; inactive = no such curve, though single readings can be large; an effect the other way counts as inactive or inconclusive. Unless noted, % is set by controls: 0 for no effect and ±100 for the full control effect.

SMILES	USP1 inh	Eya2 phos inh	USP2a block	PI4K2A inh	Coupling enz	GALK inhibitor
COc1cc(NC(C)CCCN)c2ncccc2c1Oc1ccccc1 (centres undefined)	-23.2%	0.2%	-2.0%	-21.3	-30.4*	3.1%
CCOC(=O)C1=C(Cc2ccc(C)cc2)C(=O)c2ccccc2C1=O	·	16.2%	4.1%	·	-47.0*	0.7%
O=C1Nc2ccc(S(=O)(=O)NCCCO)c3cccc1c23	-12.9%	3.4%	0.6%	-5.8	0.5	-5.2%
N#Cc1c(N2CCCC2)nc(N)c2c(N)nc(N3CCCC3)cc12	0.316µM*	-31.3%	1.2%	?	-36.2*	?
COc1ccc2c(c1)CCc1cc(C(=O)N3CCN(c4ccc(N5CCOCC5)nn4)CC3)sc1-2	-20.8%	12.1%	-5.6%	0.3	-58.3*	0.6%
CC(C)(C)CC(C)(C)NC(=S)Nc1ccc2nc(-c3ccccn3)c(-c3ccccn3)nc2c1	-19.8%	-5.8%	-4.0%	1.4	-55.6*	-1.3%
Cc1ccc2nsnc2c1NC(=S)NC(=O)c1ccco1	0.1%	-9.5%	-2.6%	-17.5	-45.2*	0.2%
CC12C=C(/C=C/C=C/c3ccco3)C(C)(C1)C(/C=C/c1ccco1)CC2=O (centres undefined)	·	·	·	·	-0.3	·
O=C(N/N=C1/C[C@@H](O)[C@@H](O)[C@@H]2[C@@H]3C(=O)N(Cc4ccccc4)C(=O)[C@H]3CC[C@@H]12)OCc1ccccc1	·	·	·	·	0.4	·
CC1CCC(C(=O)O)NC1c1cccc(N2CCCC2=O)c1 (centres undefined)	·	·	·	·	0.3	·
COc1ccc(C(=O)C=Cc2ccc(OCc3ccccc3)c(OC)c2)cc1OC	-2.3%	·	·	2.4	·	·
C=CCOc1c(Cl)cc(CNc2ccc(N(C)C)cc2)cc1OC	?	-8.3%	3.1%	-27.5	-78.9*	-1.8%
COc1ccccc1N1C(=O)N(C(C)=O)C2C1Nc1ccccc1N2C (centres undefined)	?	9.1%	0.3%	-1.9	-40.3*	4.8%
Oc1ccc(/C=N/N2CCCCC2)c(O)c1O	?	2.2%	1.8%	-9.9	-53.0*	12.4%
Cc1ccc(/C=C/c2nc3ccccc3n2S(=O)(=O)c2cccc(Cl)c2)cc1	-18.7%	·	·	-63.1*	·	·
Cc1cc(=O)[nH]c2nnc(SCC(=O)Nc3cc(C(F)(F)F)ccc3Cl)n12	-13.2%	·	·	-58.1*	·	·
O=C1c2ccccc2C(=O)c2c1cccc2N1CCCC1	?	-2.2%	-2.4%	-16.5	-19.6	-2.3%
COc1cc(NCc2ccccc2)c2ncn(C(C)C)c2c1	?	-13.4%	0.1%	-1.3	·	·
CC(=O)[C@@H]1[C@@H]2C(=O)N(Cc3ccccc3)C(=O)[C@@H]2C2c3ccccc3C=CN21 (some centres undefined)	17.8µM*	29.3%	0.7%	-25.2	-33.1*	-6.1%
Cc1ccc(/C=N/NC(=O)c2cccc(S(=O)(=O)Nc3ccccc3Cl)c2)s1	-19.0%	-0.1%	-0.5%	-0.4	-33.6*	2.0%
COc1ccc(C2/C=C\CN(CC3CC3)C(Cc3ccccc3)C(=O)N2Cc2ccc(F)cc2)cc1 (centres undefined)	·	·	·	·	-0.3	·
CCc1ccc(S(=O)(=O)/N=C2\C=CC(=O)c3ccccc32)cc1	·	7.2%	3.7%	·	-49.7*	3.6%
O=C(CN1C(=O)c2ccccc2C1=O)NC1CCS(=O)(=O)C1 (centres undefined)	?	·	·	1.2	·	·
Oc1ccc(/C=N/Nc2cc(N3CCOCC3)nc(N3CCOCC3)n2)cc1	-13.4%	·	·	-1.7	·	·
CC1=C(C(=O)N2CCOCC2)C(c2ccc(O)cc2)NC(=S)N1 (centres undefined)	-20.5%	0.8%	-0.4%	-2.2	0.3	3.1%
SMILES	USP1 inh	Eya2 phos inh	USP2a block	PI4K2A inh	Coupling enz	GALK inhibitor
O=C1C2C3C=CC(C3)C2C(=O)N1Cc1ccccc1 (centres undefined)	-13.5%	-9.8%	-0.3%	6.9	5.8	-0.3%
C#CCOCCOCCOCCNc1nc(N2CCOCC2)nc(N2CCN(C(=O)[C@H](Cc3cc4ccccc4[nH]3)n3cc([C@@H](N)C(C)CC)nn3)CC2)n1 (some centres undefined)	44.7µM*	1.4%	1.4%	-1.4	5.5	1.6%
C#CCCCO/N=C1/C[C@@H](O)[C@@H](O)[C@@H]2[C@H]3C(=O)N(c4ccc(F)cc4F)C(=O)[C@@H]3CC[C@H]12	·	·	·	·	-0.1	·
CC12CC3OS(=O)OC3CC3C4C(C(OCc5ccccc5)C31)C42 (centres undefined)	·	·	·	·	1.8	·
COc1ccc(S[C@]2(C(=O)N3CCN(C(C)=O)CC3)CC(=O)N(C(=O)C3CC3)[C@@H]2c2ccc(OC)cc2)cc1	·	·	·	-0.8	·	·
CN(C)c1cccc2c1c(NC(=O)c1ccc(Cl)cc1)nn2C	?	3.6%	-1.1%	-6.4	-36.7*	-1.2%
COc1cccc2c1C(=N)c1c(O)c3c(c(O)c1C2=O)CC(O)(C(C)=O)CC3OC1CC(N)C(O)C(C)O1 (centres undefined)	-25.7%	·	·	?	·	·
OCCN1CCN(C(=S)c2ccc(Cl)c(Cl)c2)CC1	-25.6%	10.7%	-0.1%	-5.2	-31.5*	0.0%
COc1ccccc1NS(=O)(=O)c1cc([N+](=O)[O-])ccc1N/N=C/c1c(C)[nH]c2ccccc12	28.2µM*	-1.9%	-1.2%	0.9	-3.3	-1.6%
COC(=O)c1ccc(NC(=O)c2ccccc2C(=O)Nc2ccc(C(=O)OC)cc2)cc1	-18.8%	·	·	2.3	·	·
CCN(c1ccccc1)S(=O)(=O)c1ccc(Cl)c(NC(=O)COC(=O)c2cc(O)c3ccccc3c2O)c1	·	6.1%	-3.3%	·	-30.7*	6.4%
